The list is not random: actives were taken first. Their share in the collection is about 21%.
CHX counter: affects cycloheximide protein synthesis inhibition readout, counter-screen. 12% of 300,000 active. max response, %. cell reporter, cycloheximide protein synthesis inhibition counterscreen; in the data active = max response mostly above about 13%, no sharp cut-off; inactive = mostly below about 14%; note: read at 38.3 µM for the half of the compounds with a filed dose; 0% is about no effect
HCV inhibitor: HCV inhibition. Huh7.5.1 HCVcc-Cre infection, luciferase reporter, 44 h. Potency, µM (highest dose often 41.8 µM), inactives show top-dose activity change, negative = inhibition, hits mostly inhibitors. 3.4% of 340,000 active. AID 651820; note: potency is the fitted concentration of half-maximal effect; % is set by controls: 0 for no effect and ±100 for the full control effect
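Luciferase read-out (15 sec integration) after a 15 min room-temperature substrate step quantifies HCVcc-Cre infection. Cells, 1,000 per well, had compound added 4 h post-plating, then virus at ~0.5 moi, and were cultured 44 h.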
Pf growth 96h: P. falciparum growth inhibition at 96 hour, primary screen for plastid delayed-death inhibitors. P. falciparum luciferase reporter growth, 96 h. Potency, µM (titrated, usually from 28.7 µM), without a hit: top-dose activity change, negative = inhibition, hits mostly inhibitors. 6.9% of 320,000 active; note: potency is the fitted concentration of half-maximal effect; % is set by controls: 0 for no effect and ±100 for the full control effect
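Two-generation exposure (96 h) targets delayed-death phenotype. Reporter parasites carrying integrated firefly luciferase, in red cells at 2% hematocrit and 0.05% parasitemia final, kept at 37 C, 5% CO2; luminescence loss indicates inhibition.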
AMA1 RON2 block: inhibitors of Plasmodium falciparum AMA1-RON2 interaction | AID 720542 | Potency, µM (doses to about 58.2 µM), without a hit: at the highest dose activity change, negative = inhibition, usual class: inhibitors | 0.2% of 360,000 active | AlphaScreen AMA1-biotinylated RON2 peptide binding;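 note: potency is the fitted concentration of half-maximal effect; 0% = vehicle wells and -100% = peptide control; nearly all actives have a fitted effect of over 45% in size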
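AMA1 (3D7) with his tag at 25 nM final met compounds first, then biotinylated RON2 peptide at 25 nM; detection used donor plus acceptor beads, 10 µg/mL apiece, read by AlphaScreen after 30 min at room temperature.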
Pf growth 48h: P. falciparum growth inhibition at 48 hours (one generation). Potency, µM (titrated, usually from 28.7 µM), inactives show top-dose activity change, negative = inhibition, usual class: inhibitors. AID 504832. P. falciparum luciferase growth in erythrocytes, 48 h. 5.9% of 310,000 active; note: potency is the fitted concentration of half-maximal effect; % is set by controls: 0 for no effect and ±100 for the full control effect
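Compounds are pin-transferred into medium, infected erythrocytes (2% hematocrit, 0.1% parasitemia final) are added, and plates sit one parasite generation at 37 C in 5% CO2. Detection reagent is then added and luminescence measured.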
Shiga toxin inh: blocks Shiga toxin action in Vero cells; AID 2315; inhibition, % at 38.7 µM; 9.2% of 290,000 active; Vero cells, Shiga toxin protein synthesis inhibition reporter; in the data active = inhibition mostly above about 28%, no sharp cut-off; inactive = mostly below about 43%; note: 0% is about no effect
* marks the source's active call; other numbers are inactive results; ? = inconclusive; nt = not tested or not shown; [ ] = remark or other dose. Unless noted, calls come from the whole dose curve; as a rule, active = well fitted curve in the direction sought with a large enough effect; inconclusive = small, poorly fitted or top-dose-only effect, or another doubt; inactive = no such curve, though single readings can be large; an effect the other way counts as inactive or inconclusive.

SMILES	CHX counter	HCV inhibitor	Pf growth 96h	AMA1 RON2 block	Pf growth 48h	Shiga toxin inh
COc1ccc(Cl)cc1NC(=O)C(C)N(C)Cc1ccc(C(F)(F)F)cc1 (stereo not drawn)	4.9	14.1µM*	2.08µM*	-10.2%	7.38µM*	-9.8
Clc1cccc2sc(N3CCOCC3)nc12	nt	-7.9%	nt	-7.1%	nt	nt
O=C1C(Cl)=C(N2CCCCC2)C(=O)N1Cc1ccccc1	3.5	-1.2%	?	76.5%	5.6%	12.7
CCN1CCc2c(OCC(=O)N3CCCCC3)cccc2C1=O	10.5	-4.5%	0.1%	16.4%	13.1%	5.5
Cc1ccc(C(=O)CNc2cccc(Cl)c2)cc1	30.0	-7.1%	5.7%	0.6%	-21.3%	30.0
CCOC(=O)C1CCCN(C(=O)c2cc(S(=O)(=O)N3CCCCC3)ccc2C)C1 (stereo not drawn)	-0.9	?	?	-2.7%	8.28µM*	9.9
O=C(N/N=C/c1ccc(N2CCOCC2)cc1)c1ccc(NS(=O)(=O)c2cccs2)cc1	7.8	-4.0%	48.1%[5.75 µM]	-5.8%	9.8%	12.8
CCOC(=O)C1CCN(C(=O)CN(c2cc(OC)ccc2OC)S(=O)(=O)c2ccccc2)CC1	-1.4	9.1%	?	-7.8%	13.1µM*	-14.7
O=C(Nc1ccc(N2CCCC2)c(Cl)c1)c1ccco1	31.9*	?	13.2%	-17.1%	-3.9%	92.3*
Cc1cc(C)cc(NC(=O)N2CCCN(Cc3c(F)cccc3Cl)CC2)c1	-2.2	-25.5%	?	1.9%	?	3.3
CN(C)c1ccc(/C=N/NC(=S)NCc2ccccc2)cc1	23.9*	-28.1%	11.7µM*	?	?	-7.2
CCCCc1nnc(SCC(=O)Nc2nccs2)n1C	2.4	4.3%	10.4µM*	-9.1%	22.8%	14.9
COc1ccccc1CNC(=O)CCNC(=O)c1ccco1	nt	?	21.8%	-11.9%	?	nt
O=C(Nc1ccc(N2CCOCC2)cc1)c1ccc2nc(-c3ccco3)c(-c3ccco3)nc2c1	1.0	6.2%	?	-8.4%	-16.8%	-4.4
Cc1cc(O)c(CN(C)C)c2c1C(=O)/C(=C/c1ccco1)O2	-1.8	11.3%	5.22µM*	5.8%	6.57µM*	-9.1
COc1ccc2nc(NC(=O)C3CCN(S(=O)(=O)c4cccs4)CC3)sc2c1	-1.0	10µM*	nt	-8.1%	13.1µM*	13.9
CCc1csc(CCNC(=O)C2CCC(=O)N(Cc3cccc(C(F)(F)F)c3)C2)n1 (stereo not drawn)	-2.6	26.6%	-1.3%	-7.6%	0.4%	3.4
CCCCc1ccc(NC(=S)NN2CCOCC2)cc1	67.3*	-6.8%	28.2%	59.9%	24.2%	110.6*
CCn1c(NCc2ccco2)nc2ccccc21	7.2	3.1%	?	-2.1%	-3.2%	-1.2
O=C(CN(C(=O)CSc1nnc(COc2ccccc2)o1)c1ccc(F)cc1)NC1CCCCC1	-2.2	?	?	-3.5%	11.7µM*	-2.4
CCCC1C(=O)Nc2ccccc2N1C(=O)c1ccc(C(C)(C)C)cc1 (stereo not drawn)	1.7	?	9.28µM*	9.1%	?	16.7
COc1ccccc1OC(=O)Nc1ccc(Cl)cc1	31.9*	1.6%	12.9%	-3.3%	nt	58.1*
COc1ccc(Oc2cnc3ccccc3n2)cc1	30.8*	-20.2%	157.0%	12.1%	131.8%	51.2*
COc1ccccc1N1CCN(S(=O)(=O)c2c(C(=O)N3CCOCC3)c(C)n(C)c2C)CC1	9.2	-5.8%	12.0%	-6.5%	33.9%	-11.6
O=C(CCN1CCCCC1)Nc1cccc(Cl)c1	-1.7	0.9%	?	-2.3%	nt	-16.9
SMILES	CHX counter	HCV inhibitor	Pf growth 96h	AMA1 RON2 block	Pf growth 48h	Shiga toxin inh
CC(NC(=O)Nc1nnc(C(F)(F)F)s1)(C(F)(F)F)C(F)(F)F	1.0	2.82µM*	4.8%	1.8%	3.29µM*	20.2
COc1ccc(C(=O)Nc2nc(CC(=O)NCCc3ccccc3)cs2)cc1	nt	10µM*	31.4%	-0.5%	15.5%	nt
CC(C)(C)c1ccc(/C=N/NC(=S)NCc2ccccc2)cc1	-1.9	-1.2%	0.0%	60.0%	?	7.5
COc1ccc(CCNC(=O)Nc2nc(CN)cs2)cc1OC	nt	nt	nt	65.9%	nt	nt
O=C(Nc1ccc(S(=O)(=O)N2CCCCCC2)cc1)c1ccco1	22.7*	-26.1%	?	1.4%	?	40.4*
C=C(C)CSc1nnc(-c2ccccc2)n1N	23.9*	21.1%	-21.7%	-1.4%	29.8%	74.6*
CCOC(=O)CCNC(=O)N1CCCC(N(C)CCc2ccc(OC)c(OC)c2)C1 (stereo not drawn)	-1.6	0.4%	?	-2.4%	-5.4%	-7.1
COc1ccc(O)c(/C=N/NC(=S)NCCc2ccccc2)c1	3.5	?	?	52.0%	2.62µM*	17.6
CC(C)OC(=O)CSc1nc(N)c(C#N)cc1C#N	26.7*	4.1%	-14.7%	-2.0%	-24.4%	42.4*
O=C(NCc1ccc(F)cc1)c1cc2sccc2n1Cc1ccc(F)cc1	-0.9	?	10.4µM*	nt	?	1.7
CCC1=C(OC(=O)N(CC)CC)N2C(=O)OC(=NCCc3c[nH]c4ccccc34)[C@]2(Cc2ccccc2)[C@H]2C1=CC[C@H]1C(=O)NC(=O)[C@H]12	-1.4	-1.8%	11.7µM*	-14.8%	?	-3.7
O=C(NNC1=C(C(=O)C(F)(F)F)CCC1)c1cccc(O)c1	31.1*	9.4%	45.1%	15.9%	127.7%	64.3*
CC(=O)c1ccc(NC(=O)Cn2c3ccccc3c3nc(=O)cc(C)n32)cc1	8.8	0.4%	-25.2%	-1.4%	-27.1%	-13.9
CCOC(=O)c1ccc(-n2cnc(-c3ccc([N+](=O)[O-])cc3)c2)cc1	nt	nt	nt	-3.1%	nt	nt
Cc1cccc(C(=O)NC2CCN(CC(=O)NCc3ccccc3F)CC2)c1	-4.7	-8.2%	3.7%	14.7%	?	-4.0
Cc1ccc(S(=O)(=O)N2Cc3ccccc3CC2C(=O)NC(C)(C)C)cc1 (stereo not drawn)	1.1	-11.6%	11.7µM*	-0.5%	2.1%	-1.8
O=C1c2ccccc2C(=O)N1CCCc1c[nH]c2ccc(Cl)cc12	14.4*	-20.5%	37.0%	-5.9%	29.7%	-8.4
COc1ccc2cc3cc(C(=O)NCCN4CCN(Cc5ccccc5)CC4)oc3nc2c1	-4.0	2.3%	11.3%	8.0%	?	-10.1
O=C(N/N=C/c1ccccn1)c1ccc([N+](=O)[O-])cc1	36.4*	3.1%	8.28µM*	44.5%	?	100.0*
COc1ccc(F)cc1C(=O)C1CCCN(C(=O)C2=C(C)OCCO2)C1 (stereo not drawn)	-0.9	-0.1%	11.4%	6.5%	20.8%	-10.7
C=CCNC(=S)/C(=C(/[O-])c1ccccc1Br)[n+]1ccccc1	-1.7	5.5%	0.1%	19.5%	-13.6%	-5.2
Cc1ccc(-c2nc3ccc(C)cn3c2Cc2ccccn2)cc1	nt	nt	nt	17.4%	nt	nt
CC(=O)c1sc(NC(=O)CCCOc2ccc(Cl)cc2)nc1C	7.2	-11.0%	8.4%	-28.8%	-1.7%	34.7
Cc1cccc(OCCCC(=O)Nc2ccc(Cl)c(S(=O)(=O)N3CCOCC3)c2)c1	nt	7.94µM*	?	-1.3%	?	nt
CCN(CC)c1ccc(-c2nnc(SCC(=O)N(CCOC)c3c(N)n(CC(C)C)c(=O)[nH]c3=O)o2)cc1	nt	-18.4%	?	-7.4%	1.65µM*	nt
C/C(=N\N1CCCCCC1)c1c(O)n(-c2ccc(Cl)cc2)c(=O)[nH]c1=O	-0.4	1.9%	3.2%	-0.7%	?	13.2
